{
  "source": "PubChem BioAssay (EPA / NIEHS)",
  "note": "Activity calls are given as the source filed them. The calls were made as follows: active = hit-call score of the fitted dose curve at least 0.9, where 1 is the maximum; inactive = score below 0.9.",
  "data": [
    {"target": "Estrogen receptor (Homo sapiens) (UniProt P03372)", "sequence (P03372 whole entry, looked up)": "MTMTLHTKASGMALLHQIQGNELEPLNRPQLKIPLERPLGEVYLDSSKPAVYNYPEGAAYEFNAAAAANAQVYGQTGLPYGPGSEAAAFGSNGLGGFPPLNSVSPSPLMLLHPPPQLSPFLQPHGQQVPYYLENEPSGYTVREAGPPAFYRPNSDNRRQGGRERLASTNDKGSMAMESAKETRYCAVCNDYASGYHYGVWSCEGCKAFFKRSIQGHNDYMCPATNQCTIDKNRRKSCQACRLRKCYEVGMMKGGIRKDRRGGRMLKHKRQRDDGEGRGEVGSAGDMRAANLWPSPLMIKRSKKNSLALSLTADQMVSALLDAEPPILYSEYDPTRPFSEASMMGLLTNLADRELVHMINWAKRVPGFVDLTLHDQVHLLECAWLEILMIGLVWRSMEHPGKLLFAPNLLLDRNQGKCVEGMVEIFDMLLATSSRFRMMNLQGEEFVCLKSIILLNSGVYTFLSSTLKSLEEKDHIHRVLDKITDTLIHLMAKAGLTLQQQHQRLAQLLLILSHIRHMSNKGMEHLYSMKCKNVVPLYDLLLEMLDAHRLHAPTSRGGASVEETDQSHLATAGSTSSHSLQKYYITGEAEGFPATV", "test": "OT_ERa_GFPERaERE_0480: Odyssey Thera (OT) 8-hour HeLa Transcription Induction Assay for Estrogen Receptor (AID 2283381)", "method": "OT_ERa_GFPERaERE_0480 is a cell-based, single-readout assay that uses HeLa, a human cervix cell line, with measurements taken at 8 hours after chemical dosing in a 384-well plate.OT_ERa_GFPERaERE_0480 is one of one assay component(s) measured or calculated from the OT_ERa_GFPERaERE_0480 assay. It is designed to make measurements of fluorescent protein induction, a form of inducible reporter, as detected with optical microscopy: fluorescence microscopy signals by Microscopy technology.Data from the assay component OT_ERa_GFPERaERE_0480 was analyzed into 1 assay endpoint. This assay endpoint, OT_ERa_EREGFP_0480, was analyzed in the positive analysis fitting direction relative to DMSO as the negative control and baseline of activity. Using a type of inducible reporter, measures of receptor for gain-of-signal activity can be used to understand the reporter gene at the pathway-level as they relate to the gene ESR1. Furthermore, this assay endpoint can be referred to as a primary readout, because the performed assay has only produced 1 assay endpoint. To generalize the intended target to other relatable targets, this assay endpoint is annotated to the nuclear receptor intended target family, where the subfamily is steroidal.\nAll assay endpoints are quantified using high content image analysis algorithms.", "values": [
      {"smiles": "CCCCOC(=O)[C@H](C)O", "outcome": "inactive"},
      {"smiles": "O=C(c1ccccc1)c1ccc(O)cc1O", "AC50": "8.62 µM (active)"},
      {"smiles": "CC(C)OC=O", "outcome": "inactive"},
      {"smiles": "N#Cc1ccccc1O", "outcome": "inactive"},
      {"smiles": "CCN=c1cc2oc3cc(NCC)c(C)cc3c(-c3ccccc3C(=O)OCC)c-2cc1C", "outcome": "inactive"},
      {"smiles": "O=C1C=CC(=O)N1c1ccccc1", "outcome": "inactive"},
      {"smiles": "CCOC(OCC)OCC", "outcome": "inactive"},
      {"smiles": "CCOC(=O)C1CC(=O)C(=C(O)C2CC2)C(=O)C1", "note": "(configuration not stated)", "outcome": "inactive"},
      {"smiles": "CCCCOC(=O)C(C)O", "note": "(configuration not stated)", "outcome": "inactive"},
      {"smiles": "CC(C)(C)c1cc(Cc2cc(C(C)(C)C)c(O)c(C(C)(C)C)c2)cc(C(C)(C)C)c1O", "outcome": "inactive"},
      {"smiles": "CCCCCCCCCCCCCC[P+](CCCC)(CCCC)CCCC", "AC50": "10.4 µM (active)"},
      {"smiles": "CCCCCCCC/C=C\\CCCCCCCC(=O)OCC(O)CO", "note": "(configuration not stated)", "outcome": "inactive"},
      {"smiles": "CCCCCCCCCc1ccc(OCCO)cc1", "outcome": "inactive"},
      {"smiles": "OCC1CCCO1", "note": "(configuration not stated)", "outcome": "inactive"},
      {"smiles": "CCC(Cc1c(I)cc(I)c(N)c1I)C(=O)O", "note": "(configuration not stated)", "outcome": "inactive"},
      {"smiles": "CCCCC(CC)COC(=O)c1ccc(N(C)C)cc1", "note": "(configuration not stated)", "outcome": "inactive"},
      {"smiles": "CCN=C1C=CC(=C(c2ccc(N(CC)CC)cc2)c2ccc(N(CC)CC)cc2)c2ccccc21", "outcome": "inactive"},
      {"smiles": "CC(C)(C)c1cc(CCC(=O)OCC(COC(=O)CCc2cc(C(C)(C)C)c(O)c(C(C)(C)C)c2)(COC(=O)CCc2cc(C(C)(C)C)c(O)c(C(C)(C)C)c2)COC(=O)CCc2cc(C(C)(C)C)c(O)c(C(C)(C)C)c2)cc(C(C)(C)C)c1O", "outcome": "inactive"},
      {"smiles": "Cc1ccc(O)c(-n2nc3ccccc3n2)c1", "outcome": "inactive"},
      {"smiles": "COCCOCCC[Si](C)(O[Si](C)(C)C)O[Si](C)(C)C", "outcome": "inactive"},
      {"smiles": "CCCCCCCCn1sc(Cl)c(Cl)c1=O", "outcome": "inactive"},
      {"smiles": "F[Si-2](F)(F)(F)(F)F", "outcome": "inactive"},
      {"smiles": "CCCCCCCCCCCCC[N+](C)(C)Cc1ccccc1", "outcome": "inactive"},
      {"smiles": "Cc1ccc([N+](=O)[O-])c(C)c1", "outcome": "inactive"},
      {"smiles": "CC(=O)CCC(C)C", "outcome": "inactive"},
      {"smiles": "CCCCCCCC/C=C\\CCCCCCCC(=O)N(C)CC(=O)O", "outcome": "inactive"},
      {"smiles": "CCc1cc(Cc2cc(CC)c(N)c(CC)c2)cc(CC)c1N", "outcome": "inactive"}
    ]}
  ]
}
